Source: PubChem BioAssay (NCATS)
Inconclusive results are not listed. Values without a mark were called inactive. Calls of active or inactive are those of the source. Calls come from the whole dose curve; as a rule, active = well fitted curve in either direction with a large enough effect (not every such curve was filed as active); inconclusive = small, poorly fitted or top-dose-only effect, or another doubt; inactive = flat fitted curve, though single readings scatter.

Assay: Stat Signaling Pathway (AID 446)
Conditions: ME-180 (cervical carcinoma) SIE beta-lactamase reporter, IL-6 stimulated, 5 h; series mostly up to 17.2 µM; activity, negative = inhibition: at the top concentration
Protocol: NCGC Assay Overview: The IL-6/STAT signaling pathway was assayed in ME-180 cervical carcinoma cells by a beta-lactamase reporter gene controlled by a STAT Inducible Element (SIE). This reporter is induced by IL-6 at 40 pM AC50 and inhibited by the pan JAK inhibitor, 2-(1,1-Dimethylethyl)-9-fluoro-3,6-dihydro-7H-benz[h]-imidaz[4,5-f]isoquinolin-7-one, at approximately 10 nM AC50. Plated cells were incubated overnight and on the following day, stimulated with 40 pM IL-6 for 5 hrs. The assay was screened at the AC50 of IL-6 activation to identify both inhibitors and activators of IL-6/STAT signaling.
NCGC Assay Protocol Summary: Cells were trypsinized, washed in assay medium (AM, OPTI MEM with 0.5% fetal bovine serum, 0.1 mM nonessential amino acids, 1 mM sodium pyruvate, 10mM HEPES pH 7.3, 100U/ml penicillin, and 100 ug/ml streptomycin) and suspended at 6 x 10e5/ml in AM. Approximately […] cells in 5 uL/well was dispensed into 1536 well plates and the cells were incubated overnight at 37 C. 23 nL of compound were delivered by a pin tool and 1 uL of IL-6 (40 pM final concentration in AM) was added. After centrifugation at 1000 rpm for less than a minute, plates were incubated at 37C for 5 hrs. One uL of detector mix (LiveBLAzerTM, Invitrogen) was added, the plates incubated at room temperature for 2.5 hrs, and fluorescence intensity at 460 and 530 nm emission was measured at 405 nm excitation by an Envision (Perkin Elmer) or Safire II (Tecan). Data were normalized by GeneData to the controls for AC90 stimulation (300 pM IL-6) and to AC90 inhibition (125 nM Jak inhibitor, 40 pM IL-6 in AM).
% is set by controls: 0 for no effect and ±100 for the full control effect.

**Q.** Which “activity, negative = inhibition” value does the source give for `c1ccc(CC2=NCCN2)cc1` here?
**A.** 5.21%

**Q.** Which “activity, negative = inhibition” value does the source give for `COc1cc(C(=O)NCc2ccc(OCCN(C)C)cc2)cc(OC)c1OC` here?
**A.** -9.15%

**Q.** Which “activity, negative = inhibition” value does the source give for `COc1ccc(C(=O)c2ccccc2O)c(O)c1` here?
**A.** -13.8%

**Q.** Which “activity, negative = inhibition” value does the source give for `CCCc1ncc(C[n+]2ccccc2C)c(N)n1` here?
**A.** 8.44%

**Q.** Which “activity, negative = inhibition” value does the source give for `CCOc1ccc(NC(C)=O)cc1` here?
**A.** 7.05%

**Q.** With `CC[C@H](c1ccc(O)cc1)[C@@H](CC)c1ccc(O)cc1` as the compound, how does the “activity, negative = inhibition” value read?
**A.** -28.1%

**Q.** With `CC(=O)O[C@]1(C(C)=O)CC[C@H]2[C@@H]3C=C(C)C4=CC(=O)CC[C@]4(C)[C@H]3CC[C@@]21C` as the compound, how does the “activity, negative = inhibition” value read?
**A.** -1.82%

**Q.** Which outcome does the source give for `O=C1C(CCS(=O)c2ccccc2)C(=O)N(c2ccccc2)N1c1ccccc1` (stereo not given) here?
**A.** inactive

**Q.** Which “activity, negative = inhibition” value does the source give for `CNCCc1ccccn1` here?
**A.** 3.35%

**Q.** For `CCOC(=O)Nc1ccc2c(c1)N(C(=O)CCN1CCOCC1)c1ccccc1S2`, which “activity, negative = inhibition” value is on record?
**A.** -24.4%

**Q.** With `CN(C)CCC[C@@]1(c2ccc(F)cc2)OCc2cc(C#N)ccc21` as the compound, how does the “activity, negative = inhibition” value read?
**A.** 1.3% [at 38 µM]

**Q.** Which “activity, negative = inhibition” value does the source give for `O=C1C(O)=C(O)C(=O)C(O)=C1O` here?
**A.** -10.8%

**Q.** Which “activity, negative = inhibition” value does the source give for `CCOC(=O)c1ccc(N)cc1` here?
**A.** -6.24%

**Q.** With `CC[N+](C)(CC)CCOC(=O)C(O)(c1ccccc1)C1CCCCC1` (stereo not given) as the compound, how does the “activity, negative = inhibition” value read?
**A.** -0.708%

**Q.** With `N=C(N)N1CCc2ccccc2C1` as the compound, how does the “activity, negative = inhibition” value read?
**A.** 8.09%

**Q.** With `O=c1[nH]c(=O)n([C@H]2C[C@H](O)[C@@H](CO)O2)cc1F` as the compound, how does the “activity, negative = inhibition” value read?
**A.** 3.58%

**Q.** Which “activity, negative = inhibition” value does the source give for `CCN(CC)CCNC(=O)c1cc(Br)c(N)cc1OC` here?
**A.** 4.35%

**Q.** For `Nc1ccc(S(=O)(=O)Nc2cnc3ccccc3n2)cc1`, which outcome is on record?
**A.** inactive

**Q.** Which outcome does the source give for `COc1cc(NS(=O)(=O)c2ccc(N)cc2)ncn1` here?
**A.** inactive

**Q.** With `C[N+]12CCC(CC1)C(OC(=O)C(O)(c1ccccc1)c1ccccc1)C2` (stereo not given) as the compound, how does the “activity, negative = inhibition” value read?
**A.** 6.71%

**Q.** With `CC(C)(C)NCC(O)COc1cccc2c1C[C@H](O)[C@H](O)C2` (stereo not given in full) as the compound, how does the “activity, negative = inhibition” value read?
**A.** 10.4%

**Q.** With `Cc1c(-c2ccccc2)oc2c(C(=O)OCCN3CCCCC3)cccc2c1=O` as the compound, how does the “activity, negative = inhibition” value read?
**A.** 11.3%

**Q.** With `CC(=O)OC[C@H]1O[C@@H](n2ncc(=O)[nH]c2=O)[C@H](OC(C)=O)[C@@H]1OC(C)=O` as the compound, how does the “activity, negative = inhibition” value read?
**A.** 5.46%

**Q.** Which “activity, negative = inhibition” value does the source give for `O=C(O)CCNC(=O)c1ccccc1` here?
**A.** -4.21%

**Q.** For `CC(=O)OCC(=O)[C@H]1CC[C@H]2[C@@H]3CCC4=CC(=O)CC[C@]4(C)[C@H]3CC[C@]12C`, which “activity, negative = inhibition” value is on record?
**A.** 10.4%

**Q.** For `CCCCc1cc2ccccc2c(OCCN(C)C)n1`, which “activity, negative = inhibition” value is on record?
**A.** -3.04%

**Q.** For `CC(=O)O[C@]1(C(C)=O)CC[C@H]2[C@@H]3C=C(Cl)C4=CC(=O)CC[C@]4(C)[C@H]3CC[C@@]21C`, which “activity, negative = inhibition” value is on record?
**A.** -5.71%

**Q.** For `Cc1cc(-c2ccccc2)nnc1NCCN1CCOCC1`, which outcome is on record?
**A.** inactive

**Q.** Which “activity, negative = inhibition” value does the source give for `Nc1ccc(C(=O)NCC(=O)O)cc1` here?
**A.** 0.643%

**Q.** Which “activity, negative = inhibition” value does the source give for `CCCCNc1ccc(C(=O)OCCOCCOCCOCCOCCOCCOCCOCCOCCOC)cc1` here?
**A.** 6.06%

**Q.** For `CC(C)(C)NC[C@H](O)COc1nsnc1N1CCOCC1`, which outcome is on record?
**A.** inactive

**Q.** With `CCN(CC)CCNC(=O)COc1ccc(OC)cc1` as the compound, how does the “activity, negative = inhibition” value read?
**A.** 2.34%

**Q.** Which “activity, negative = inhibition” value does the source give for `CN(C)CCOC(=O)C(c1ccccc1)C1(O)CCCC1` (stereo not given) here?
**A.** 5.89%

**Q.** For `CCCCN1C[C@H](O)[C@@H](O)[C@H](O)[C@H]1CO`, which “activity, negative = inhibition” value is on record?
**A.** 4.24%

**Q.** With `CCCCCCCCNC(C)C(O)c1ccc(SC(C)C)cc1` (stereo not given) as the compound, how does the “activity, negative = inhibition” value read?
**A.** -3.21%

**Q.** Which “activity, negative = inhibition” value does the source give for `COc1cc(C)nc(-n2nc(C)cc2OC)n1` here?
**A.** 10.7%

**Q.** For `CCc1cc(Cl)c(OC)c(C(=O)NC[C@@H]2CCCN2CC)c1O`, which “activity, negative = inhibition” value is on record?
**A.** 3.77%

**Q.** Which “activity, negative = inhibition” value does the source give for `NS(=O)(=O)Cc1noc2ccccc12` here?
**A.** -2.6% [at 38 µM]

**Q.** Which “activity, negative = inhibition” value does the source give for `COc1ccc(C(Cl)=C(c2ccc(OC)cc2)c2ccc(OC)cc2)cc1` here?
**A.** 14.9%

**Q.** For `NS(=O)(=O)c1cc(C(=O)O)cc(N2CCCC2)c1Oc1ccccc1`, which “activity, negative = inhibition” value is on record?
**A.** 16.1%
